# Laboratory results published in PubChem BioAssay (NCATS).
# Results filed as inconclusive are left out. Where a call stands in place of a potency, no number is given. Calls of active or inactive are those of the source. Calls come from the whole dose curve; as a rule, active = well fitted curve in the direction sought with a large enough effect; inconclusive = small, poorly fitted or top-dose-only effect, or another doubt; inactive = no such curve, though single readings can be large; an effect the other way counts as inactive or inconclusive.
# How the values were obtained:
# [1] = U-118MG Cancer Cell Toxicity qHTS against the NCATS CANVASS Library (AID 1347351); note: potency is the fitted concentration of half-maximal effect
# Procedure, shortened: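 In this cytotoxicity screen, 1000 cells per well rested 4 hours, then received compound (11 concentrations) for a 72-hour incubation; an ATP-dependent luminescent signal (CellTiter-Glo) was the endpoint.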
# [2] = UWB1.289-WTBRCA1 Cancer Cell Toxicity qHTS against the NCATS CANVASS Library (AID 1347354); note: potency is the fitted concentration of half-maximal effect
# Procedure, shortened: (§1)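 Using an ATP-based luminescent reagent after three days of treatment, toxicity is scored across an eleven-concentration range in wells holding 1000 cells each.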
# [3] = HPAF-II 24hr Apoptosis Induction qHTS against the NCATS CANVASS Library (AID 1347356)
# Procedure, shortened: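 Using an 11-point qHTS format, HPAF-II cells in DMEM/10% FBS received compounds for 24 h; doxorubicin titration as control. Caspase-3/7 activity quantified by DEVD-luciferase luminescence.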
# [4] = system: NAD(P)H diaphorase (Clostridium kluyveri); assay: Diaphorse counterscreen qHTS: Assay Interference Panel against the NCATS CANVASS Library (AID 1347362); note: potency is the fitted concentration of half-maximal effect
# Procedure, shortened: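 Clostridium kluyveri diaphorase in PBS + 0.01% Tween-20 preincubated 15 min with compounds. Resazurin and NADH then added for 5 min at room temperature in the dark; resorufin fluorescence read (ex 525, em 598).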
# [5] = KB-8-5-11 Cancer Cell Toxicity qHTS against the NCATS CANVASS Library (AID 1347364); note: nearly all actives have a fitted effect of over 75% in size; note: potency is the fitted concentration of half-maximal effect
# Procedure, shortened: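 Luminescent ATP signal (CellTiter-Glo, 10 min at room temperature) measured cell survival of KB-8-5-11 after 72 hr compound treatment. For confirmation, the cells were also grown with 1uM tariquidar.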
# [6] = qHTS for ATAD5 Antagonist screened against the NCATS CANVASS Library (AID 1347370); note: nearly all actives have a fitted effect of over 65% in size; note: potency is the fitted concentration of half-maximal effect
# Procedure, shortened: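 HEK293T-ATAD5 luc reporter, 2000 cells/well; 5hr attach; cpd + 10 uM 5-FUrd; 16hr 37C, 5% CO2. Readouts: CellTiter-Fluor fluorescence (1hr), then Amplite luciferase luminescence (30min RT).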
# [7] = target: Nuclear receptor subfamily 1 group I member 3 (Homo sapiens) (UniProt Q14994); assay: qHTS for Constitutive Androstane Receptor (CAR) Antagonist screened against the NCATS CANVASS Library (AID 1347372); note: potency is the fitted concentration of half-maximal effect
# Chain of Nuclear receptor subfamily 1 group I member 3 (Homo sapiens) (Q14994 whole entry, looked up): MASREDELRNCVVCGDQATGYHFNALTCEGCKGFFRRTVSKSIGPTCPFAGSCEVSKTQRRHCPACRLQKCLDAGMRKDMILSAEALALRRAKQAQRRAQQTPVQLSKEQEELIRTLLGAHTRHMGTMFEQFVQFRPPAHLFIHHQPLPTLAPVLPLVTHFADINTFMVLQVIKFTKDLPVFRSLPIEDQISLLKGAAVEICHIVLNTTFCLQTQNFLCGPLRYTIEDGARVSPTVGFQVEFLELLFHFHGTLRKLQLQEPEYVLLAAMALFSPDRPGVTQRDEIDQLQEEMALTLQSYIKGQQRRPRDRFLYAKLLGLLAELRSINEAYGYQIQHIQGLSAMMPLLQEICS
# Procedure, shortened: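 Luminescence readout (ONE-Glo, 30 min RT) of CYP2B6-2.2kb reporter in HepG2-hCAR cells after 24hr, 37C treatment with compound against 50 nM CITCO; CellTiter-Fluor viability read beforehand.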
# [8] = qHTS for Hypoxia signaling pathway (HIF-1) agonists against the NCATS CANVASS Library (AID 1347375); note: potency is the fitted concentration of half-maximal effect
# Procedure, shortened: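 An HRE-beta-lactamase ME-180 line is exposed for 17 h to an 11-point compound series, then read by CCF4-AM FRET. Cytotoxicity is measured in parallel in the same wells with CellTiter-Glo, and autofluorescence is checked separately.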
# [9] = DH5-alpha competent E. coli microbial cell viability qHTS against the NCATS CANVASS Library (AID 1347377); conditions: outcome: dose series up to 46.1 µM unless noted
# Procedure, shortened: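 Overnight incubation at 37C, 5% CO2 of E. coli DH5-alpha (diluted to 0.2 OD) with compounds precedes BacTiter-Glo addition. Luminescence, acquired after 20 min at room temperature, reflects viable-cell ATP.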
# [10] = qHTS for H2AX Agonists against the NCATS CANVASS Library (AID 1347378); note: potency is the fitted concentration of half-maximal effect
# Procedure, shortened: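 CHO-K1 cells (1000/well, overnight at 37C) exposed to compounds at several concentrations for 3 hr at 37C, 0.76% DMSO final. Lysates read by TR-FRET (phospho-H2AX S139 Eu-cryptate antibody / H2AX-d2 antibody) after 24 hr at room temperature; 665/615 nm ratio.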
# [11] = Cytotoxicity qHTS for assessment of Hepg2 cells membrane integrity screened against the NCATS CANVASS Library (AID 1347387)
# Procedure, shortened: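 Membrane damage in HepG2 monolayers was estimated from released LDH, measured with CytoTox-ONE (ex 560/em 590 nm), after 5 hr treatment across 0.59 nM - 46 uM final.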
# [12] = qHTS for Activators of p53 Stress Response Pathway screened against the NCATS CANVASS Library (AID 1347388)
# Procedure, shortened: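 p53RE-bla HCT-116 cells (4000/well) were pre-incubated for 5 h, then treated with compound (11 points) for 16 h at 37C. After 2 h with CCF4, the 460/530 nm ratio gave reporter activation; CellTiter-Glo measured viability.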
# [13] = qHTS assay for small molecule disruptors of mitochondrial membrane potential screened against the NCATS CANVASS Library (AID 1347389); note: nearly all actives have a fitted effect of over 60% in size; note: potency is the fitted concentration of half-maximal effect
# Procedure, shortened: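 Cells (HepG2) seeded the day before received compound or DMSO for 1 hr, then Mito-MPS dye for 30 min at 37C; emission at 590 nm over 535 nm gave the polarization signal.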
# [14] = Secretion counterscreen for inhibitors of the SERCaMP assay screened against the NCATS CANVASS Library (AID 1347390);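 note: light from luciferase secreted into medium read as a measure of general secretion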; note: potency is the fitted concentration of half-maximal effect
# Procedure, shortened: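 SH-SY5Y cells with constitutively secreted GLuc reporter, 1000 cells/well, treated 20 h at 37C with compounds at 0.001 - 77 uM final; secreted luciferase read as luminescence after coelenterazine; Brefeldin A as positive control.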
# [15] = qHTS for activators of dead-cell proteases activity screened against the NCATS CANVASS Library (AID 1347392);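 note: luminescence from protease leaking out of membrane-damaged cells cleaving impermeant substrate; rising signal means more cytotoxicity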; note: potency is the fitted concentration of half-maximal effect
# Procedure, shortened: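 HepG2, 2000 cells/well, 18 h attach; cpd 11-pt, 5 h 37C 5% CO2; CytoTox-Glo (AAF-aminoluciferin) 15 min RT; luminescence read.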
# [16] = qHTS for inhibitors of ER calcium dysfunction: SERCaMP assay screened against the NCATS CANVASS Library (AID 1347393); note: nearly all actives have a fitted effect of over 40% in size; note: potency is the fitted concentration of half-maximal effect
# Procedure, shortened: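 SH-SY5Y GLuc-SERCaMP, 1000 cells/well, 4 h attach; cpd 16 h, 37C/5% CO2; thapsigargin (added as 6x 600 nM) 4 h; coelenterazine; luminescence. Reduced reporter release = ER Ca stabilization.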
# [17] = Redox Reaction Profiling qHTS: Assay Interference Panel against the NCATS CANVASS Library (AID 1347401); note: potency is the fitted concentration of half-maximal effect
# Procedure, shortened: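 Fluorescence read-out (525 nm excitation, 598 nm emission) at time zero and after 15 min in the dark tracked resorufin formation. Mix: 5 uM resazurin, 200 uM DTT, HEPES pH 7.3 buffer with NaCl.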
# [18] = A2780 Cisplatin Sensitive Ovarian Cancer Cell Toxicity qHTS against the NCATS CANVASS Library (AID 1347353); note: nearly all actives have a fitted effect of over 60% in size; note: potency is the fitted concentration of half-maximal effect
# Procedure, shortened: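 Quantitative HTS format: eleven compound concentrations applied to pre-seeded cells, 72 h incubation at 37 °C, then ATP detection by luminescence.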
# [19] = SDT Cancer Cell Toxicity qHTS against the NCATS CANVASS Library (AID 1347365); note: nearly all actives have a fitted effect of over 60% in size; note: potency is the fitted concentration of half-maximal effect
# Procedure, shortened: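 Canine SDT glioma cell toxicity was scored by ATP-dependent luminescence after a 72 hr incubation with an 11-point compound series.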
# [20] = HEK-293 Cancer Cell Toxicity qHTS against the NCATS CANVASS Library (AID 1347355); note: nearly all actives have a fitted effect of over 65% in size; note: potency is the fitted concentration of half-maximal effect; for outcome: series mostly up to about 46 µM
# Procedure, shortened: as §1
SMILES,Potency [1],Potency [2],outcome [3],Potency [4],Potency [5],Potency [6],Potency [7],Potency [8],outcome [9],Potency [10],outcome [11],Potency [12],Potency [13],Potency [14],Potency [15],Potency [16],Potency [17],Potency [18],Potency [19],Potency [20]
C=C1C(=O)C[C@H]2C[C@@H]1[C@]2(C)CCC=C(C)C,inactive,inactive,inactive,inactive,inactive,inactive,inactive,inactive,inactive,inactive,inactive,inactive,inactive,inactive,inactive,19.3 µM (active),inactive,–,–,–
C[C@@H]1C[C@H]2C[C@]3(CCCCN3C)[C@@H]3C[C@H]2[C@H](C1)N(C)C3,inactive,inactive,inactive,inactive,inactive,inactive,inactive,inactive,inactive,inactive,inactive,inactive,inactive,–,inactive,30.5 µM (active),inactive,inactive,inactive,–
OCc1ccc2ocnc2c1,inactive,inactive,inactive,inactive,inactive,inactive,inactive,inactive,inactive,inactive,inactive,inactive,inactive,inactive,inactive,inactive,inactive,inactive,inactive,inactive
C[C@@H]1C(=O)[C@]23CC[C@H]1C[C@]21O[C@H]2C(C)(C)C=CC(=O)[C@]23COC1=O,inactive,inactive,inactive,inactive,inactive,inactive,inactive,inactive,inactive,inactive,inactive,inactive,inactive,inactive,inactive,inactive,inactive,inactive,inactive,inactive
C=CC(=C)CC[C@]1(C)[C@H]2C[C@H](OC(=O)C(C)CC)C=C3[C@H](OC(C)=O)O[C@H](OC(C)=O)[C@@]32[C@H](OC)C[C@@H]1C (stereo partly drawn),3.43 µM (active),5.45 µM (active),–,–,7.62 µM (active),10.8 µM (active),12.1 µM (active),19.3 µM (active),–,19.9 µM (active),–,–,15.2 µM (active),3.96 µM (active),60.6 µM (active),inactive,inactive,1.52 µM (active),8.55 µM (active),4.29 µM (active)
CC(=O)O[C@@H]1C=C2C(=O)OC[C@]2(O)[C@@]2(C)CCCC(C)(C)[C@H]12,18.8 µM (active),21.1 µM (active),–,inactive,18.7 µM (active),–,–,–,–,–,–,inactive,18.6 µM (active),15.3 µM (active),–,inactive,inactive,1.32 µM (active),13.2 µM (active),8.33 µM (active)
COc1ccc(CCCc2cc(O)c(OC)c(O)c2)c(O)c1O,inactive,inactive,inactive,21.6 µM (active),inactive,11.7 µM (active),inactive,inactive,inactive,inactive,inactive,inactive,–,inactive,inactive,–,21.5 µM (active),inactive,0.166 µM (active),–
C/C=C1/CC[C@@H]2c3[nH]c4ccccc4c3CCN2C1,inactive,inactive,inactive,inactive,inactive,inactive,inactive,inactive,inactive,inactive,inactive,inactive,inactive,inactive,inactive,19.3 µM (active),inactive,inactive,inactive,–
O=Cc1ccc2n1C[C@@]1(C[C@H](O)[C@H](O)CO1)OC2,inactive,–,inactive,inactive,inactive,inactive,inactive,inactive,inactive,inactive,inactive,inactive,inactive,inactive,inactive,–,inactive,inactive,inactive,inactive
C/C1=C/[C@@H](C)[C@H](O)C/C=C/CC/C=C/C(=O)O[C@@H]1[C@H](C)C(=O)/C=C/CC1CC(=O)NC(=O)C1,21.1 µM (active),–,inactive,inactive,inactive,16.6 µM (active),–,inactive,inactive,inactive,inactive,–,–,–,inactive,4.31 µM (active),24.1 µM (active),3.72 µM (active),9.35 µM (active),7.43 µM (active)
C=C1C[C@@]23C=CC(=O)[C@@](C)(CCCC(C)C(=O)O)[C@@H]2C[C@@H]1CC3 (stereo partly drawn),inactive,inactive,inactive,inactive,inactive,inactive,inactive,inactive,inactive,inactive,inactive,inactive,inactive,inactive,inactive,inactive,inactive,inactive,inactive,inactive
C=C1C(=O)O[C@H]2[C@H]1CC/C(CO)=C\CC[C@@]1(C)O[C@@H]21,18.8 µM (active),–,inactive,inactive,–,20.9 µM (active),20.9 µM (active),inactive,inactive,21.7 µM (active),–,–,–,34.3 µM (active),–,4.31 µM (active),inactive,2.96 µM (active),13.2 µM (active),5.9 µM (active)
C=C(C)CC[C@H](Cc1c(O)cc(O)c2c1O[C@H](c1ccc(O)cc1O)CC2=O)C(=C)C,inactive,inactive,inactive,inactive,inactive,inactive,inactive,inactive,–,inactive,inactive,inactive,18.6 µM (active),–,inactive,30.5 µM (active),inactive,–,inactive,inactive
C=C1C[C@@]23C=CC(=O)[C@@](C)(CCC(=O)Nc4c(O)ccc(C(=O)O)c4O)C2C[C@@H]1CC3O (stereo partly drawn),inactive,inactive,inactive,inactive,inactive,inactive,inactive,inactive,inactive,inactive,inactive,inactive,inactive,inactive,inactive,inactive,inactive,inactive,inactive,inactive
O=C1C[C@@H](c2ccc(O)c(-c3c(O)cc(O)c4c3O[C@H](c3ccc(O)cc3)CC4=O)c2)Oc2cc(O)cc(O)c21,inactive,inactive,inactive,inactive,inactive,inactive,inactive,inactive,inactive,inactive,inactive,inactive,inactive,inactive,inactive,inactive,inactive,inactive,inactive,inactive
CN1CC[C@]2(c3cccc4c3N[C@@H]3N(C)CC[C@]43[C@@]34CCN(C)[C@@H]3Nc3ccccc34)c3ccccc3N[C@H]12,7.49 µM (active),–,inactive,inactive,16.6 µM (active),inactive,26.3 µM (active),inactive,–,inactive,inactive,inactive,inactive,–,–,inactive,inactive,14.8 µM (active),2.96 µM (active),7.43 µM (active)
C[C@@H](O)[C@H]1OC(=O)C=C2[C@]3(C)[C@H]4[C@H](OC(=O)[C@@]4(C)[C@@H](O)[C@H]4O[C@H]43)[C@H]3O[C@@]231,–,–,inactive,inactive,1.48 µM (active),inactive,5.24 µM (active),inactive,inactive,–,inactive,–,inactive,3.84 µM (active),inactive,inactive,inactive,0.833 µM (active),1.18 µM (active),1.48 µM (active)
COc1ccc(/C=C2\COc3cc(O)ccc3C2=O)cc1,–,inactive,inactive,inactive,–,inactive,inactive,inactive,inactive,inactive,inactive,–,20.9 µM (active),inactive,inactive,–,inactive,14.8 µM (active),–,–
C[C@@H]1O[C@@H](O[C@@H]2[C@@H](O)[C@H](O[C@@H]3[C@@H](O)[C@@H](O)C(O[C@H]4[C@H](OC(=O)[C@]56CCC(C)(C)C[C@H]5C5=CCC7[C@@]8(C)C[C@H](O)[C@H](O[C@@H]9C[C@H](CO)[C@@H](O)[C@H](O)[C@H]9O)[C@@](C)(CO)C8[C@H](O)C[C@@]7(C)[C@]5(C)CC6)OC[C@H](O)[C@@H]4O)O[C@H]3C)OC[C@H]2O)[C@H](O)[C@H](O)[C@H]1O (stereo partly drawn),inactive,inactive,inactive,inactive,inactive,inactive,inactive,inactive,inactive,inactive,inactive,inactive,inactive,inactive,inactive,inactive,inactive,inactive,inactive,inactive
